# Assay results published in PubChem BioAssay (EPA / NIEHS).
# Values joined by “and” are separate entries in the source; they are usually repeats but may differ in a detail not shown here. Equal entries are not always repeated. Inconclusive results are not listed. Active and inactive are the calls of the source. How the source made its calls: active means hit-call score of the fitted dose curve at least 0.9, where 1 is the maximum; inconclusive means response in the unintended direction; inactive means score below 0.9.
# Target: chimpanzee Androgen Receptor (AR), AR (gene 747460) (UniProt O97775)
# Experiment: NVS_NR_cAR: NovaScreen (NVS) Nuclear Receptor Binding Assay for chimpanzee Androgen Receptor (AR) (AID 2283346);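 further: a loss of bound radioligand signal versus DMSO counts as binding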
# Experimental: NVS_NR_cAR is a biochemical, single-readout assay that uses extracted gene-proteins from Sf9/Sf21 in a cell-free assay. Measurements were taken 72 hours after chemical dosing in a 96-well plate.NVS_NR_cAR is one of one assay component(s) measured or calculated from the NVS_NR_cAR assay. It is designed to make measurements of radioligand binding, a form of binding reporter, as detected with scintillation counting signals by Lysate-based radiodetection technology.Data from the assay component NVS_NR_cAR was analyzed into 1 assay endpoint. This assay endpoint, NVS_NR_cAR, was analyzed in the positive analysis fitting direction relative to DMSO as the negative control and baseline of activity. Using a type of binding reporter, loss-of-signal activity can be used to understand changes in the binding as they relate to the gene AR. Furthermore, this assay endpoint can be referred to as a primary readout, because the performed assay has only produced 1 assay endpoint. To generalize the intended target to other relatable targets, this assay endpoint is annotated to the nuclear receptor intended target family, where the subfamily is steroidal.
# Binding assays used specific radioligands (tritiated, iodinated) with non-radioactive competitive displacement ligands in agonist or antagonist protocols (as indicated) and various reference compounds and inhibitors to titrate specific binding to receptors and transporters. Most enzyme assays (CYPs, kinases, phosphatases, proteases, HDACs) used recombinant protein and specific substrates (fluorescence mostly, some colorimetric and radioactive) and inhibitors, followed by a biochemical separation of substrate and product. All assays for the biochemical HTS were initially run in duplicate at a single concentration (10 uM for CYP450 assays and 25 uM for all others). […] Each assay was run with positive and negative controls, and concurrent controls on every plate. The follow-up (secondary) screen tested active chemical-pairs in concentration series, as well as a few additional assays not tested in the primary screen, some selected negative inactives, and several cases re-run in the concentration series for confirmatory purposes.
# Sequence of chimpanzee Androgen Receptor (AR), AR (gene 747460) (O97775 whole entry, looked up): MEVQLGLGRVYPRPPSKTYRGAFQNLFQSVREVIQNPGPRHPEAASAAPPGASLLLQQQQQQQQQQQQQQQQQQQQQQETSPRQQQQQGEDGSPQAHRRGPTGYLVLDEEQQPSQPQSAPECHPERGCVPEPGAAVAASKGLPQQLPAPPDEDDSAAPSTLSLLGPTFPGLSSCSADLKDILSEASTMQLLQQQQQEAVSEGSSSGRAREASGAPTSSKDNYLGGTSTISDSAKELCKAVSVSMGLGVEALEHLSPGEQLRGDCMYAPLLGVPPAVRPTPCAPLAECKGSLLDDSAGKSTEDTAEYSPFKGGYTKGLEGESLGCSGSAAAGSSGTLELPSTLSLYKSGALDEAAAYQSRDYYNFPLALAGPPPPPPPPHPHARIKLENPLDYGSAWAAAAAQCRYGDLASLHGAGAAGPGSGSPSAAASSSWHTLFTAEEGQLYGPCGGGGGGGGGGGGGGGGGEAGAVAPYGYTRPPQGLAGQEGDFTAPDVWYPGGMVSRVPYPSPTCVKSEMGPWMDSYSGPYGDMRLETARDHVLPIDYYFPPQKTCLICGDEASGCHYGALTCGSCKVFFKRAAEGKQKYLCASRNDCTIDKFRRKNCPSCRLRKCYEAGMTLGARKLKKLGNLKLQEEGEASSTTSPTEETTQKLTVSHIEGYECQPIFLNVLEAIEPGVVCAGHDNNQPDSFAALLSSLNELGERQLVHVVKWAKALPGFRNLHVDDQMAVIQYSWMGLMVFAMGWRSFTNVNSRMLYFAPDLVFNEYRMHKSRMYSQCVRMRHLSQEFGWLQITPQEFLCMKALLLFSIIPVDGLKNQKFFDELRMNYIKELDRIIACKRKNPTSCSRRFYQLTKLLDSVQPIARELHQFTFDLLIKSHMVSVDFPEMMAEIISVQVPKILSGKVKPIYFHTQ
Structure (SMILES),AC50,outcome
Cc1ccc(N/N=c2\c(=O)cc/c(=N/Nc3ccc(S(=O)(=O)O)cc3)c2=O)c(C)c1,25 µM (active),
CCCOC(=O)CCCCC(=O)OCCC,,inactive
Oc1ccc(Cl)cc1Cc1cc(Cl)ccc1O,16.2 µM (active),
CCN(CCC#N)c1ccc(N=Nc2c(Cl)cc([N+](=O)[O-])cc2Cl)cc1,16.1 µM (active),
CN(C)c1ccc(N=Nc2ccccc2C(=O)O)cc1,,inactive
C#CC1(O)CC[C@H]2[C@@H]3CCC4=CCCC[C@@H]4[C@H]3CC[C@@]21C (stereo not given in full),,inactive
c1ccc2c(c1)ccc1cc3c(ccc4ccccc43)cc12,,inactive
OC1CCCCCCCCCCC1,,inactive
CCCCC/C=C\C/C=C\CCCCCCCC(=O)OC,4.2 µM (active) and 11.5 µM (active),
COC(=O)c1c(C)cc(O)c(C)c1O,13.6 µM (active),
